Data on 8 compounds can be found in PubChem BioAssay (NCI).

Structures are written as SMILES. Compounds without any hit were thinned out: in the full panel of roughly 83,000, 20% have a hit.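 Interpretation: 100, growth as untreated; towards 0, rising growth inhibition; 0, no net growth; 0 to -100, cell death. Compounds scoring below 10 were considered active.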 Unmarked numbers belong to inactive results. Activity calls are given as the source filed them.

Some test systems named below: SK-MEL-2 melanoma; EKVX NSCLC; SN12C renal; UO-31 renal; TK-10 renal; ACHN renal; CAKI-1 renal; A498 renal; CCRF-CEM leukemia; MOLT-4 leukemia; SR leukemia; RPMI-8226 leukemia; OVCAR-8 ovarian; OVCAR-5 ovarian; OVCAR-4 ovarian; SK-OV-3 ovarian; IGROV1 ovarian; OVCAR-3 ovarian; HS 578T breast; NCI/ADR-RES ovarian.
Experiment in all cases: NCI-60 one-dose screen, 48 h (100 = growth as untreated, 0 = no growth, -100 = all killed)
What all share (conditions): 10 µM unless noted

Consider `O=C(Cc1ccc(/C=C/C(=O)c2ncc[nH]2)cc1)Nc1cc(C(F)(F)F)cc(C(F)(F)F)c1`, for which the growth in the assay with SK-MEL-2 melanoma was 110%; with EKVX NSCLC, 108%; in the assay with SN12C renal it was 94.9%; with UO-31 renal it was 62.9%; with TK-10 renal, 115%; in the assay on ACHN renal it was 105%. Moreover, the growth with CAKI-1 renal was 78.5%; in the assay on A498 renal, 94.3%; with CCRF-CEM leukemia, 92.9%; in the assay with MOLT-4 leukemia, 67.7%; in the assay with SR leukemia, 41.1%; in the assay with RPMI-8226 leukemia, -18% (active). In addition, the growth in the assay on OVCAR-8 ovarian is 87.1%; in the assay on OVCAR-5 ovarian, 103%; in the assay on OVCAR-4 ovarian, 100%; in the assay with SK-OV-3 ovarian, 105%; with IGROV1 ovarian, 84.4%; in the assay on OVCAR-3 ovarian, 59.3%. Besides, the growth in the assay on HS 578T breast was 87.6%; with NCI/ADR-RES ovarian it was 102%.
As for `CC1C=CC(OC(=O)C(C)(O)CCC(O)(C(=O)OC2CC(O)C(C(C)C)CC2(C)O)C(C)C)(C(C)C)CC1` (stereo not given), the growth with SK-MEL-2 melanoma is -81.6% [4.63 µM] (active); with EKVX NSCLC, -73.6% [4.63 µM] (active); in the assay with SN12C renal, -62.4% [4.63 µM] (active); with UO-31 renal, -99.6% [4.63 µM] (active); in the assay with TK-10 renal, -86.1% [4.63 µM] (active); with ACHN renal, -93.8% [4.63 µM] (active). Moreover, the growth was -97.3% [4.63 µM] (active) with CAKI-1 renal; -92.3% [4.63 µM] (active) in the assay on A498 renal; -31.8% [4.63 µM] (active) in the assay on CCRF-CEM leukemia; -46.4% [4.63 µM] (active) in the assay with MOLT-4 leukemia; -24.7% [4.63 µM] (active) in the assay on SR leukemia; -39.7% [4.63 µM] (active) in the assay on RPMI-8226 leukemia. The growth in the assay with OVCAR-8 ovarian is -9.1% [4.63 µM] (active); in the assay on OVCAR-5 ovarian, -85.3% [4.63 µM] (active); in the assay on OVCAR-4 ovarian, -90.5% [4.63 µM] (active); in the assay with SK-OV-3 ovarian, -91.5% [4.63 µM] (active); in the assay on IGROV1 ovarian, -70.6% [4.63 µM] (active); in the assay on OVCAR-3 ovarian, -94.3% [4.63 µM] (active). Besides, the growth in the assay on HS 578T breast is 22.4% [4.63 µM]; with NCI/ADR-RES ovarian it was -9.57% [4.63 µM] (active).
As for `O=C(/C=C/c1ccc(Cl)cc1)c1cccc(OCCCOc2cccc(C(=O)/C=C/c3ccc(Cl)cc3)c2)c1`, the growth with SK-MEL-2 melanoma is 107%; in the assay on EKVX NSCLC, 107%; with SN12C renal, 103%; in the assay on UO-31 renal it was 86.1%; with TK-10 renal, 95.6%; with ACHN renal, 99.6%. The growth was 95.4% with CAKI-1 renal; 94.9% with A498 renal; 92.9% in the assay with CCRF-CEM leukemia; 93.3% in the assay with MOLT-4 leukemia; 32.8% with SR leukemia; -8.57% (active) with RPMI-8226 leukemia. For the same compound, the growth in the assay with OVCAR-8 ovarian was 99.3%; in the assay on OVCAR-5 ovarian it was 113%; in the assay on OVCAR-4 ovarian, 91.7%; in the assay with SK-OV-3 ovarian, 100%; in the assay on IGROV1 ovarian, 108%; with OVCAR-3 ovarian it was 95.4%. Besides, the growth in the assay with HS 578T breast was 106%; in the assay on NCI/ADR-RES ovarian, 105%.
For the compound `O=C(Cc1ccccc1)Nc1cccc(N=Cc2ccccc2O)c1`, the growth in the assay with SK-MEL-2 melanoma is 116%; in the assay on EKVX NSCLC it was 104%; in the assay with SN12C renal it was 96.6%; with UO-31 renal, 77.6%; with TK-10 renal, 103%; with ACHN renal, 110%. Moreover, the growth is 80.8% in the assay with CAKI-1 renal; 115% with A498 renal; 106% with CCRF-CEM leukemia; 101% with MOLT-4 leukemia; 117% with SR leukemia; 113% in the assay on RPMI-8226 leukemia. The growth in the assay on OVCAR-8 ovarian was 98%; with OVCAR-5 ovarian it was 114%; in the assay with OVCAR-4 ovarian, 102%; in the assay with SK-OV-3 ovarian, 106%; in the assay with IGROV1 ovarian it was 111%; with OVCAR-3 ovarian it was 93.2%. Also, the growth in the assay on HS 578T breast is 108%; in the assay with NCI/ADR-RES ovarian, 105%.
`CC(C)=CCNc1ncnc2c1ncn2C1OC(CO)C(O)C1O` (stereo not given): the growth in the assay with SK-MEL-2 melanoma is -33.2% [1 mM] (active); in the assay with EKVX NSCLC, 41.1% [1 mM]; in the assay with SN12C renal, -2.66% [1 mM] (active); in the assay on UO-31 renal, -72.4% [1 mM] (active); in the assay on TK-10 renal it was -10.5% [1 mM] (active); in the assay on ACHN renal, 2.42% [1 mM] (active). Besides, the growth in the assay on CAKI-1 renal is -36.9% [1 mM] (active); in the assay with A498 renal it was -54.2% [1 mM] (active); in the assay with CCRF-CEM leukemia it was -56.6% [1 mM] (active); in the assay on MOLT-4 leukemia, -26.6% [1 mM] (active); in the assay with SR leukemia, 1.23% [1 mM] (active); in the assay with RPMI-8226 leukemia, -40.1% [1 mM] (active). Also, the growth is -40.8% [1 mM] (active) in the assay with OVCAR-8 ovarian; 19.2% [1 mM] in the assay with OVCAR-5 ovarian; -2.16% [1 mM] (active) in the assay on OVCAR-4 ovarian; -21.5% [1 mM] (active) with SK-OV-3 ovarian; 4.13% [1 mM] (active) in the assay on IGROV1 ovarian; -69.9% [1 mM] (active) in the assay with OVCAR-3 ovarian. For the same compound, the growth was -16.8% [1 mM] (active) in the assay with HS 578T breast and -33.2% [1 mM] (active) with NCI/ADR-RES ovarian.
As for `Cc1nc2cc(O)c(O)cc2cc1Oc1ccc(NC(=O)Nc2ccc(Cl)c(Cl)c2)cc1`, the growth with SK-MEL-2 melanoma was 77.7%; in the assay with EKVX NSCLC, 98.5%; in the assay with SN12C renal, 85.6%; with UO-31 renal, 58.6%; in the assay on TK-10 renal it was 85.3%; in the assay on ACHN renal, 39%. Besides, the growth was 27.3% in the assay on CAKI-1 renal; 118% with A498 renal; 19.9% in the assay on CCRF-CEM leukemia; 12.6% with MOLT-4 leukemia; 8.95% (active) with SR leukemia; 75.7% with RPMI-8226 leukemia. For the same compound, the growth is 47.7% with OVCAR-8 ovarian; 122% in the assay on OVCAR-5 ovarian; 67.7% in the assay on OVCAR-4 ovarian; 44.9% in the assay with SK-OV-3 ovarian; 67.1% with IGROV1 ovarian; 67.9% with OVCAR-3 ovarian. Also, the growth was 105% in the assay with HS 578T breast and 59% in the assay with NCI/ADR-RES ovarian.
For `CC(C)(C)c1cc(Cl)c(O)c(CNCCO)c1`, the growth with SK-MEL-2 melanoma is 113%; in the assay on EKVX NSCLC, 101%; in the assay with SN12C renal, 109%; in the assay with UO-31 renal, 99.7%; in the assay on TK-10 renal it was 105%; in the assay on ACHN renal, 110%. Besides, the growth is 94.1% in the assay on CAKI-1 renal; 89.4% in the assay on A498 renal; 110% in the assay with CCRF-CEM leukemia; 115% in the assay on MOLT-4 leukemia; 103% with SR leukemia; 113% in the assay with RPMI-8226 leukemia. The growth in the assay on OVCAR-8 ovarian was 110%; in the assay on OVCAR-5 ovarian, 112%; in the assay with OVCAR-4 ovarian, 104%; in the assay on SK-OV-3 ovarian it was 110%; with IGROV1 ovarian, 117%; with OVCAR-3 ovarian, 111%. The growth in the assay with HS 578T breast was 82.7%; in the assay on NCI/ADR-RES ovarian it was 109%.
With `Cc1cccc(-c2nc(Nc3ccc4ncsc4c3)c3ccccc3n2)n1`, the growth is 83.8% with SK-MEL-2 melanoma; 79.1% in the assay on EKVX NSCLC; 92% in the assay on SN12C renal; 69.1% with UO-31 renal; 87.2% in the assay on TK-10 renal; 91.9% in the assay on ACHN renal. For the same compound, the growth is 105% in the assay on CAKI-1 renal; 83.6% in the assay with A498 renal; 37.5% with CCRF-CEM leukemia; 64.2% with MOLT-4 leukemia; 69.2% in the assay with SR leukemia; 30.6% in the assay with RPMI-8226 leukemia. Also, the growth was 53.4% with OVCAR-8 ovarian; 97.7% in the assay with OVCAR-5 ovarian; 30.7% with OVCAR-4 ovarian; 113% in the assay on SK-OV-3 ovarian; 16.6% in the assay with IGROV1 ovarian; 10.1% in the assay on OVCAR-3 ovarian. Further, the values for the growth with HS 578T breast and with NCI/ADR-RES ovarian were 116% and 86.9%, respectively.
